Measurements reported in PubChem BioAssay AID794 (The Scripps Research Institute Molecular Screening Center, 2007).
This is one part of the list. The source made the active and inactive calls. Rule as the data show it: active = inhibition above about 19%; inactive = the rest.

Target: Focal adhesion kinase 1 (Homo sapiens) (UniProt Q05397)
Assay: human PTK2 activity blockers, single-point recheck – biochemical, confirmation (AID 794)
Conditions: FAK kinase biochemical inhibition assay; at 7 µM; active compounds read high

Sequence of Focal adhesion kinase 1 (Homo sapiens) (Q05397 whole entry, looked up): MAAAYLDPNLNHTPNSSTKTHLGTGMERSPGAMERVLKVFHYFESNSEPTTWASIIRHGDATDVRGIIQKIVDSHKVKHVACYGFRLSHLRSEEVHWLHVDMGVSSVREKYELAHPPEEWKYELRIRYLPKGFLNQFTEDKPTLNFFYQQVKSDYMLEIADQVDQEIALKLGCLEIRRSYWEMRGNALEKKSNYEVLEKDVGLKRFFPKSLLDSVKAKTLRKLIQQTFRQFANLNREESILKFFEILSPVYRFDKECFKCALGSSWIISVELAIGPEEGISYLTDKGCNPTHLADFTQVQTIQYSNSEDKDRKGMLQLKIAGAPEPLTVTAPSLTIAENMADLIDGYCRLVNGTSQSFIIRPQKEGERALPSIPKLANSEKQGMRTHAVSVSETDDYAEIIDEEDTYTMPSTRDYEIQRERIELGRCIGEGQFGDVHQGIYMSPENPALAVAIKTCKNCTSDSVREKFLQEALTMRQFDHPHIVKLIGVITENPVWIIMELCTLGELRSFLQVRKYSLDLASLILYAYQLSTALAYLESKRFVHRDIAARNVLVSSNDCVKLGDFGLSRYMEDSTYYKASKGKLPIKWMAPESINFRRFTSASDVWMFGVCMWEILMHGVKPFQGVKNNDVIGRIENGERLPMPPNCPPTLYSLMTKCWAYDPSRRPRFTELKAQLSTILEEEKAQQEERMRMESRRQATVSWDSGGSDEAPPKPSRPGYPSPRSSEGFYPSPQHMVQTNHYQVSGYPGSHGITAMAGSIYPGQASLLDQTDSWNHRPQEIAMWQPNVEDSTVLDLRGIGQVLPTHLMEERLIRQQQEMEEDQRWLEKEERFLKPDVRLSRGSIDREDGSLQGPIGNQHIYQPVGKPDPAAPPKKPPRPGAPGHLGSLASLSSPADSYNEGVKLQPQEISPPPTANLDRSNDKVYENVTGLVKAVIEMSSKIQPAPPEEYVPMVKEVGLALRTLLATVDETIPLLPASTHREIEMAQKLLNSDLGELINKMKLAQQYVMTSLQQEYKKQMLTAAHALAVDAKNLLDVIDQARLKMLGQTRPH

inhibition, inactive:
Cc1ccc(-c2nn(C(C)(C)C)c3ncnc(N)c23)cc1 15.6%, CC(=O)c1ccc(Cc2ncc(C(F)(F)F)cc2Cl)s1 -0.34%, COC(=O)c1c(NC(=O)CSc2nncs2)sc2c1CCCCC2 10.8%, COCCn1c(C)cc(C(=O)CSc2ncnc3sc4c(c23)CCC4)c1C 4.05%, O=C(Nc1ccc(-n2ccnc2P(=O)(O)c2ccccc2)cc1)c1ccccc1Br 16.2%, Cn1c(CCN2CCCCCC2)nc2cc(NC(=O)Nc3ccccc3)ccc21 7.82%

inhibition, active:
Cc1cc2cc3c(N)[nH]nc3nc2cc1C 20.5%, CCN(CC)S(=O)(=O)c1cc([N+](=O)[O-])ccc1NNC(=O)Nc1ccccc1 19.2%
